# Hits are enriched below; roughly 2.3% of the tested compounds scored in any of these assays.
# Bim-Mcl-1: disrupts Bim peptide binding to human Mcl-1 | Q07820 | Bead-based flow cytometry, Bim peptide-Mcl-1 binding | inhibition, % at 10 µM | 190,000 tested, 0.1% active | AID 1009; in the data active = inhibition above about 40%
# Target sequence (Q07820 whole entry, looked up): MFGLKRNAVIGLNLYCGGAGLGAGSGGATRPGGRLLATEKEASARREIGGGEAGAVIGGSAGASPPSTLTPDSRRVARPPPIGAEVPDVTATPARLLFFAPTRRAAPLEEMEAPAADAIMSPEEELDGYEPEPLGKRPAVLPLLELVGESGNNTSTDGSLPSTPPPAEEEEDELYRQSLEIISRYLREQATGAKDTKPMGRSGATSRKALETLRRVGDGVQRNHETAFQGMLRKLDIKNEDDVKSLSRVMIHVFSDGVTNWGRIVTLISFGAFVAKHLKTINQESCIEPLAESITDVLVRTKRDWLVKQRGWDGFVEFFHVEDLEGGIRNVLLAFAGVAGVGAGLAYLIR
# Mcl1 Noxa PPI: disrupts binding of human Mcl-1 to Noxa peptide; 220,000 tested, 1.5% active; TR-FRET Mcl-1/Noxa peptide binding, 2 h; Q07820; inhibition, % at 21.7 µM;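 active = compounds that cut the protein-peptide binding signal by more than 50% relative to plate controls in a single-dose test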;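 note: His-tagged Mcl-1 with rhodamine Noxa BH3 peptide and terbium anti-His antibody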
# Mcl1-Bid inh: disrupts binding of human Mcl-1 to Bid peptide; Q07820; inhibition, % at 21.7 µM; 220,000 tested, 0.97% active; TR-FRET Mcl-1/Bid-Dy647 peptide binding, 1536-well;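 active = compounds that cut the binding signal by more than half at the single screening dose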;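 note: His-tagged Mcl-1 with europium anti-His antibody binding Bid BH3 peptide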
# MCL1-BIM inh: inhibitors of human MCL1 binding to BIM-BH3 peptide; inhibition, % at 10.9 µM; GST-MCL1 / FITC-Bim-BH3 fluorescence polarization; AID 2057; Q07820; 320,000 tested, 0.68% active;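 active = inhibition above the mean inhibition of all tested compounds plus 3 SD, set per campaign, cut at about 40% in these data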;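 note: higher means more loss of mP so more displacement of Bim peptide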
# GLD-1 RNA inh: GLD-1-TGE RNA interaction inhibition (C. elegans). Q17339. purified GLD-1 + fluorescein TGE RNA, fluorescence polarization. inhibition, % at 5.96 µM. 320,000 tested, 0.44% active. AID 2280;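 active = percent inhibition above a per-plate cutoff, the plate mean of test compounds plus 3 SD, cut at about 30% in these data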
# Bcl-xL primary: Bcl-xL (human) inhibition; Q07817; GST-Bcl-xL / FITC-Bim BH3 peptide fluorescence polarization; 320,000 tested, 0.7% active; inhibition, % at 10.9 µM;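 active = inhibition above the mean of all tested compounds plus 3 SD, cutoff set per campaign, cut at about 30% in these data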;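 note: inhibitors lower millipolarization by displacing the labeled peptide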
# Target sequence (Q07817 whole entry, looked up): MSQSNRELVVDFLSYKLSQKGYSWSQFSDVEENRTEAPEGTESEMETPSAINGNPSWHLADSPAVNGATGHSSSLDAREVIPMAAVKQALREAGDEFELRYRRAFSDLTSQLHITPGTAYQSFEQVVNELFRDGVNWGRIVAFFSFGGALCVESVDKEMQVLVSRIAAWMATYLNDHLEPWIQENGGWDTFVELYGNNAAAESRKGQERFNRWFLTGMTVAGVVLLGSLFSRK
# Numbers stand for hits; - = inactive; . = no result given.
SMILES,Bim-Mcl-1,Mcl1 Noxa PPI,Mcl1-Bid inh,MCL1-BIM inh,GLD-1 RNA inh,Bcl-xL primary
Cc1csc(CCc2nc(C)cs2)n1,-,-,100,-,-,-
COc1ccc(CCN=C(C)c2cc(C)c(C)cc2O)cc1OC,.,.,.,-,-,-
COc1ccc(C)cc1N(C(=O)c1ccc(F)cc1)c1nc2ccccc2s1,-,-,58.9,-,-,-
CCOC(=O)CSC1=NC(=O)/C(=C/c2ccc(Br)cc2)S1,-,-,-,-,-,-
Cc1c(C(=O)OCC2CCCO2)[nH]c2c1C(=O)CC(c1ccco1)C2 (centres undefined),-,70,-,-,-,-
COc1ccc(-c2ccc3c(n2)sc2c(=O)[nH]c(=O)[nH]c23)cc1OC,-,84.2,-,.,.,.
Cc1ccc(-n2c(N)c(C(=O)Nc3c(C)n(C)n(-c4ccccc4)c3=O)c3nc4ccccc4nc32)cc1,-,-,-,-,-,-
CCN(c1cccc(C)c1)S(=O)(=O)c1ccc(-c2ccc(=O)[nH]n2)o1,.,.,.,-,-,-
Cn1c2c(c(=O)n(C)c1=O)C1c3cc(Cl)ccc3OCC1CO2 (centres undefined),-,-,96,-,-,-
N#Cc1ccccc1NC(=O)COc1ccccc1C(=O)Nc1ccccc1,.,.,.,.,-,.
CC(=O)c1ccc(Oc2ccc(C(C)=O)cc2)cc1,-,-,99.0,-,-,-
CC(/C=N/NC(=O)Cc1cccs1)=C\c1ccco1,-,-,-,-,-,-
CCOc1cccc(OCCCCn2ccnc2)c1,-,-,58.3,-,-,-
COc1ccc(N2Cc3cccc(C(=O)O)c3C2=O)cc1,-,79,-,-,-,-
O=C1c2cccnc2C(Nc2ccc(Br)cc2)N1Cc1cccs1 (centres undefined),-,-,62,-,-,-
CC(C)(C)OC(=O)C[C@@H]1C/C=C\C[C@H](CC(=O)NCCO)C(=O)N2CCC[C@@H]2COC1=O,.,.,.,.,-,.
O=C(Nc1ccc2oc(=O)ccc2c1)c1ccc(-c2cccc(Cl)c2)o1,.,-,66,-,-,-
O=C(O)/C=C/C(=O)N1CCc2ccccc21,-,-,-,-,-,-
COc1ccc2nc3ccccc3nc2c1N,.,55.2,-,-,-,-
CCOC(=O)C1=C(CSc2nc(CC)c(C)cc2C#N)OC(N)=C(C#N)C1c1ccccc1 (centres undefined),-,-,-,-,-,-
O=C(Nc1ccc(-c2nc3ccccc3o2)cc1)c1ccc(N2CCOCC2)c([N+](=O)[O-])c1,-,-,-,-,-,-
CCN(c1ccc(NC(=O)COC(=O)/C=C/c2cccs2)cc1)C(C)C,-,84,-,-,-,-
COC(=O)c1sc(-c2ccc(Cl)cc2)cc1N,.,-,-,-,-,-
CCOC(=O)N1CCN(c2nc3ccc(C(=O)c4ccccc4)cc3n3cnnc23)CC1,.,-,-,-,-,-
COc1ccc2oc(-c3ccc(NC(=O)c4ccc(N5CCOCC5)c([N+](=O)[O-])c4)cc3)nc2c1,-,55,-,-,-,-
SMILES,Bim-Mcl-1,Mcl1 Noxa PPI,Mcl1-Bid inh,MCL1-BIM inh,GLD-1 RNA inh,Bcl-xL primary
N#C/C(=C/c1ccc(-c2cc([N+](=O)[O-])ccc2Cl)o1)C(N)=O,.,69.5,56.6,-,-,-
Cc1ccc(/C=C/C(=O)Nc2cccc(S(=O)(=O)N3CCOCC3)c2)o1,-,53,-,-,-,-
Cc1ccc(-n2c(C)cc3c2CCCC3=O)cc1,-,-,-,-,-,31
COc1cc(/C=N/Nc2nc3ccccc3[nH]2)cc(OC)c1O,-,73,-,-,-,-
CCNc1ccc(S(=O)(=O)NCCN(C)C)cc1[N+](=O)[O-],-,-,-,-,-,-
Cc1ccc(O)c(N=Cc2cc(Cc3ccccc3)cc([N+](=O)[O-])c2O)c1,-,56,-,.,.,.
CCCCC1=CC2=C(c3ccco3)C(=O)C(C)(OC(=O)c3ccc(OC)cc3)C(=O)C2=CN1Cc1ccc(OC)cc1 (centres undefined),.,-,-,.,.,.
O=C1NC(=O)/C(=C/c2cccc3ccccc23)S1,.,.,.,-,-,-
O=C(CN(c1cc(Cl)ccc1Cl)S(=O)(=O)c1ccccc1)N1CCOCC1,.,.,.,-,-,-
COc1ccc(CCNC(=O)C2(C)CCC(=O)N2CCC(C)C)cc1OC (centres undefined),-,-,59,-,-,-
O=c1ccc2c(o1)/C(=C/C=C(Cl)Cl)CCC2,-,-,59,-,-,-
Cc1ccc(NC(C)C(=O)N/N=C/c2c[nH]c3ccccc23)cc1 (centres undefined),-,54,-,-,-,-
COC(=O)CCCC[C@@H]1SC[C@@H](NC(=O)OC)[C@@H]1NC(=O)OC,-,-,-,-,-,-
COC(=O)C(C)(C)ONC(=O)Nc1ccccc1[N+](=O)[O-],-,-,-,-,-,-
CC(NC(=O)CN1C(=O)NC2(CCc3ccccc32)C1=O)c1ccc2c(c1)OCCO2 (centres undefined),.,.,.,-,-,-
CN(CC(=O)Nc1ccc(F)cc1)C(=O)CSc1nc2ncc(Cl)cc2[nH]1,-,67.3,-,-,-,-
O=C(Nc1ccccc1)NC1CCS(=O)(=O)C1 (centres undefined),-,-,97.7,-,-,-
C=CCn1c(SCC(=O)NCC2CCCO2)nc2scc(-c3ccco3)c2c1=O (centres undefined),-,-,-,-,-,-
CC(C)Oc1ccc(C(=O)N/N=C/c2ccc(-c3ccc(S(=O)(=O)Nc4ncccn4)cc3)o2)cc1,-,66.8,-,-,-,-
O=C(NC1CCCC1)c1csc2c1CCCC2,-,-,100,-,-,-
NC(=O)CSc1nc2scc(-c3ccco3)c2c(=O)n1-c1ccccc1,-,55,-,-,-,-
Cc1ccc(C)c(NC(=O)CN(C)C(=O)c2cc3c(s2)CCCCC3)c1,.,.,.,-,-,-
CCCCC1=CC2=CC(=O)C(C)(O)C(=O)C2=CO1 (centres undefined),.,.,.,-,-,-
CC1(C)N([O-])c2cc([N+](=O)[O-])ccc2[N+]1=O,.,85,-,45,-,35
CCOc1ccc(N=c2scc(-c3ccccc3)n2CCO)cc1,-,-,-,-,-,-
SMILES,Bim-Mcl-1,Mcl1 Noxa PPI,Mcl1-Bid inh,MCL1-BIM inh,GLD-1 RNA inh,Bcl-xL primary
CC1CCc2nc3ccc(S(=O)(=O)N4CCC(C(=O)O)CC4)cc3c(C(=O)O)c2C1 (centres undefined),.,.,.,-,-,-
Cc1ccc(C(=O)COC(=O)CNC(=O)Cc2ccccc2)cc1,.,.,.,-,-,-
Nc1nc2ccc(NC(=O)c3ccco3)cc2s1,.,.,.,-,-,-
Cc1ccc(-n2nc3cc(C)c(N)cc3n2)cc1,-,90,-,-,-,-
COCCOC(=O)c1[nH]c2c(c1C)C(=O)CC(c1ccco1)C2 (centres undefined),-,52,-,-,-,-
Cc1ccccc1C(=O)Nc1nc(-c2cccnc2)cs1,.,75,-,-,-,-
COc1ccc(CCNC(=O)CCNS(=O)(=O)c2ccc3c(c2)CCN3C(C)=O)cc1OC,-,-,58,-,-,-
